Source: PubChem BioAssay (NCI)
Compounds without any hit were thinned out: in the full panel of roughly 83,000, 20% have a hit.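 Interpretation: 100, growth as untreated; towards 0, rising growth inhibition; 0, no net growth; 0 to -100, cell death. Compounds scoring below 10 were considered active.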 The source made the active and inactive calls.

How the values were obtained:
Assay in all cases: NCI-60 one-dose screen, 48 h (100 = growth as untreated, 0 = no growth, -100 = all killed)
Conditions in all cases: 10 µM unless noted
SN12C renal = tested on: SN12C renal
UO-31 renal = tested on: UO-31 renal
TK-10 renal = tested on: TK-10 renal
ACHN renal = tested on: ACHN renal
CAKI-1 renal = tested on: CAKI-1 renal
A498 renal = tested on: A498 renal
CCRF-CEM leukemia = tested on: CCRF-CEM leukemia
MOLT-4 leukemia = tested on: MOLT-4 leukemia
SK-MEL-2 melanoma = tested on: SK-MEL-2 melanoma
EKVX NSCLC = tested on: EKVX NSCLC

Measured: growth

CC(C)(C)c1ccc(OP(=S)(N/N=C/c2ccccc2O)Oc2ccc(C(C)(C)C)cc2)cc1
inactive: SN12C renal 72.6% | UO-31 renal 61% | TK-10 renal 74.4% | ACHN renal 87.7% | CAKI-1 renal 62.7% | A498 renal 89.9% | CCRF-CEM leukemia 68.6% | MOLT-4 leukemia 43.7%

c1ccc(C2Cc3ccccc3C2=NC2CCCCC2)cc1 (stereo not drawn)
inactive: SK-MEL-2 melanoma 93.5% | SN12C renal 101% | UO-31 renal 89.5% | TK-10 renal 103% | ACHN renal 97% | A498 renal 97.9% | CCRF-CEM leukemia 94.8% | MOLT-4 leukemia 102%

CCCC(=O)N1CCCCC1CC (stereo not drawn)
inactive: SK-MEL-2 melanoma 109% | SN12C renal 105% | UO-31 renal 108% | TK-10 renal 113% | ACHN renal 97.1% | A498 renal 90.8% | CCRF-CEM leukemia 95.3% | MOLT-4 leukemia 113%

COC(=O)C(N)CSC(c1ccccc1)(c1ccccc1)c1ccccc1 (stereo not drawn)
inactive: SN12C renal 39.9% | UO-31 renal 52.6% | TK-10 renal 49.5% | ACHN renal 57% | A498 renal 34.1% | CCRF-CEM leukemia 13.7%

Nc1c(C(=O)Nc2cccc(Cl)c2)sc2ncc(Cl)cc12
inactive: SN12C renal 79.3% | UO-31 renal 80.5% | TK-10 renal 118% | ACHN renal 23.9% | CAKI-1 renal 82.6% | A498 renal 103% | MOLT-4 leukemia 75.8%

O=C(c1ccccc1)C(CN1CCOCC1)c1ccccc1 (stereo not drawn)
active: SK-MEL-2 melanoma -8.58% | TK-10 renal 9.68% | ACHN renal 6.83% | CCRF-CEM leukemia 4.53%
inactive: UO-31 renal 11.2% | A498 renal 93% | MOLT-4 leukemia 19.2%

c1cnc2[nH]cc(-c3csc(-c4cn(CCCN5CCCCC5)c5ccccc45)n3)c2c1
active: CCRF-CEM leukemia 6.17% | MOLT-4 leukemia -10.6%
inactive: SK-MEL-2 melanoma 93.7% | SN12C renal 63.4% | UO-31 renal 43.8% | TK-10 renal 115% | ACHN renal 60.2% | A498 renal 83.8%

[B-][N+](CC)(CC)c1ccccc1
inactive: SK-MEL-2 melanoma 113% | SN12C renal 108% | UO-31 renal 83.8% | TK-10 renal 110% | ACHN renal 95.1% | A498 renal 108% | MOLT-4 leukemia 95.2%
active: CCRF-CEM leukemia -12.5%

COc1ccc(C(=O)/C=C/c2cc(-c3cc(OC)c(OC)c(OC)c3)n[nH]2)cc1OC
inactive: SK-MEL-2 melanoma 22.6%
active: SN12C renal 5.5% | UO-31 renal -84.8% | ACHN renal -86.2% | CAKI-1 renal -67% | A498 renal 4.21% | CCRF-CEM leukemia -18.6% | MOLT-4 leukemia -1.18%

O=C1CCC/C=C\C[C@H]2C=C(Cl)C(=O)/C2=C/C[C@H](CCCCC(F)(F)F)OC(=O)CCC/C=C\C[C@H]2C=C(Cl)C(=O)/C2=C/C[C@H](CCCCC(F)(F)F)O1
active: SK-MEL-2 melanoma -45.5% [7.5 µM] | SN12C renal -27.1% [7.5 µM] | UO-31 renal -93.3% [7.5 µM] | TK-10 renal -23% [7.5 µM] | ACHN renal -93.1% [7.5 µM] | A498 renal -49.5% [7.5 µM] | CCRF-CEM leukemia 3.14% [7.5 µM] | MOLT-4 leukemia 1.97% [7.5 µM]

COC(=O)c1cc(=O)nc(N/N=C/c2ccc(C)cc2)s1
inactive: UO-31 renal 86.4% | TK-10 renal 104% | ACHN renal 107% | CAKI-1 renal 102% | A498 renal 104% | CCRF-CEM leukemia 93% | MOLT-4 leukemia 92.6%

C/C(=N\Nc1cc(C)c2cc(C)ccc2n1)c1ccccn1
active: UO-31 renal -91% | TK-10 renal -22.2% | ACHN renal -100% | CAKI-1 renal -16.3% | CCRF-CEM leukemia -22% | MOLT-4 leukemia -17.2%
inactive: SN12C renal 14.8% | A498 renal 20.9%

C/C(=N\Nc1cc(C)c2ccccc2n1)c1ccccn1
inactive: SN12C renal 18.2% | A498 renal 19.2%
active: UO-31 renal -86% | TK-10 renal -12.9% | ACHN renal -47.1% | CAKI-1 renal -15.1% | CCRF-CEM leukemia -20.2% | MOLT-4 leukemia -18.7%

NC(Cc1ccc(O)cc1)C(=O)N/N=C/c1ccccc1O (stereo not drawn)
inactive: SN12C renal 114% | UO-31 renal 74.6% | TK-10 renal 98% | ACHN renal 116% | CAKI-1 renal 107% | A498 renal 103% | CCRF-CEM leukemia 81.2% | MOLT-4 leukemia 75.6%

CCc1ccc(-c2ccc(Nc3ccccc3)nn2)cc1S(N)(=O)=O
inactive: SK-MEL-2 melanoma 78.9% | UO-31 renal 101% | TK-10 renal 116% | ACHN renal 77% | CAKI-1 renal 92.6% | A498 renal 72.2%

OCCNc1nc(Nc2ccc(Cl)c(Cl)c2)nc2ccccc12
inactive: SK-MEL-2 melanoma 64.1% | SN12C renal 37.2% | UO-31 renal 47.6% | TK-10 renal 50% | ACHN renal 59.7% | A498 renal 47% | CCRF-CEM leukemia 15.7%
active: MOLT-4 leukemia 6.93%

Cc1cc(Cl)c2c(N(C)C)cccc2n1
inactive: SN12C renal 102% | UO-31 renal 91.1% | TK-10 renal 125% | ACHN renal 112% | CAKI-1 renal 99.9% | A498 renal 92.1% | CCRF-CEM leukemia 89.8% | MOLT-4 leukemia 97.6%

C/C(=N\Nc1ccc2ccccc2n1)c1ccccn1
active: UO-31 renal -39.2% | ACHN renal -3.16% | CAKI-1 renal -10.9% | CCRF-CEM leukemia -5.75% | MOLT-4 leukemia 1.13%
inactive: SN12C renal 17.5% | TK-10 renal 15.2% | A498 renal 11.1%

O=C1C=C(C(O)c2ccc(O)cc2)C(=O)c2ccccc21 (stereo not drawn)
inactive: SK-MEL-2 melanoma 109% | SN12C renal 107% | UO-31 renal 69.2% | TK-10 renal 103% | ACHN renal 92.7% | A498 renal 104% | MOLT-4 leukemia 84.8%

Cc1ccc(-c2ccc(Nc3ccccc3)nn2)cc1S(N)(=O)=O
inactive: SN12C renal 90.1% | UO-31 renal 107% | TK-10 renal 142% | ACHN renal 91.6% | CAKI-1 renal 80.9% | A498 renal 89.2% | MOLT-4 leukemia 62.2%

C[N+](C)(CCCCCC[N+](C)(C)C1c2ccccc2-c2ccccc21)C1c2ccccc2-c2ccccc21
inactive: SK-MEL-2 melanoma 95.8% | SN12C renal 108% | UO-31 renal 89% | TK-10 renal 112% | ACHN renal 106% | CCRF-CEM leukemia 106% | MOLT-4 leukemia 90.1%

CC(C)=CCC/C(C)=C/CC/C(C)=C/CC/C(C)=C/CSC[C@H](NC(=O)CCCCCN1CCN(C)CC1)C(=O)NC1CCCCC1
inactive: SK-MEL-2 melanoma 97.6% | SN12C renal 97.7% | UO-31 renal 67.3% | TK-10 renal 111% | ACHN renal 83.4% | A498 renal 92.9% | CCRF-CEM leukemia 17.4% | MOLT-4 leukemia 45.2%

Oc1cc(/C=C/c2nc(N3CCOCC3)c3cc(Cl)c(Cl)cc3n2)cc(O)c1O
inactive: SK-MEL-2 melanoma 102% | UO-31 renal 95.2% | TK-10 renal 95.8% | ACHN renal 99.9% | A498 renal 92.5% | CCRF-CEM leukemia 109% | MOLT-4 leukemia 85.3%

CC(C)(C)CC(C)(C)c1ccc(OCCOCC[N+](C)(C)CC(=O)[O-])cc1
inactive: SK-MEL-2 melanoma 117% | SN12C renal 103% | UO-31 renal 98.5% | TK-10 renal 109% | ACHN renal 111% | A498 renal 104% | MOLT-4 leukemia 94.2%

O=C1CN(c2ccccc2)C(=O)C1C(=O)Nc1ccc(Cl)c(Cl)c1 (stereo not drawn)
active: UO-31 renal 5.84% [100 µM] | ACHN renal 2.16% [100 µM] | CAKI-1 renal -2.42% [100 µM] | MOLT-4 leukemia 6.47% [100 µM]
inactive: SK-MEL-2 melanoma 18.1% [100 µM] | TK-10 renal 26.4% [100 µM] | A498 renal 11.3% [100 µM] | CCRF-CEM leukemia 35.9% [100 µM]

Cc1ccc(Nc2c(C(N)=O)cnc3ccc(S(=O)(=O)Nc4cc(C)on4)cc23)cc1
inactive: SK-MEL-2 melanoma 109% | UO-31 renal 78.2% | TK-10 renal 118% | ACHN renal 89.2% | A498 renal 88.8% | CCRF-CEM leukemia 100% | MOLT-4 leukemia 101%

CC(C)(C)c1cc(-n2c(-c3ccc(Cl)cc3)nc3cc(C(=O)Nc4ccc(Cl)cc4)ccc32)n[nH]1
inactive: SK-MEL-2 melanoma 75.8% | UO-31 renal 28.5% | TK-10 renal 50.8% | ACHN renal 38.4% | CAKI-1 renal 32% | A498 renal 48% | CCRF-CEM leukemia 62.5% | MOLT-4 leukemia 45.7%

O=C1C(Cl)=C(Nc2ccc(S(=O)(=O)c3ccc(NC4=C(Cl)C(=O)c5ccccc5C4=O)cc3)cc2)C(=O)c2ccccc21
active: UO-31 renal -62.4% | TK-10 renal -58.7% | ACHN renal -7.78% | CAKI-1 renal -21.3%
inactive: EKVX NSCLC 59.1% | SN12C renal 56.2% | A498 renal 66.2% | CCRF-CEM leukemia 21.1% | MOLT-4 leukemia 19%

Cc1[c-]onc1C.Cc1[c-]onc1C.[Ag].[Ag].[NH-]S(=O)(=O)c1ccc(N=Nc2cc(N=Nc3ccc(S([NH-])(=O)=O)cc3)c3c(NC(=O)C(Cl)Cl)cccc3c2OC(=O)C(Cl)Cl)cc1
inactive: SN12C renal 94.1% | UO-31 renal 71.4% | TK-10 renal 133% | ACHN renal 58% | CAKI-1 renal 68.5% | A498 renal 98.6% | CCRF-CEM leukemia 11% | MOLT-4 leukemia 81.8%

CCCCC[C@H]1C/C=C2/C(=O)C(Cl)=C[C@@H]2C/C=C\CCCC(=O)O[C@@H](CCCCC)C/C=C2/C(=O)C(Cl)=C[C@@H]2C/C=C\CCCC(=O)O1
active: SK-MEL-2 melanoma -46% | SN12C renal -42.2% | UO-31 renal -89.9% | TK-10 renal -20.2% | ACHN renal -93% | A498 renal -77.4% | CCRF-CEM leukemia 0.433% | MOLT-4 leukemia 3.32%
